The source of these data is PubChem BioAssay (EPA / NIEHS).

Read-out in test [1]: TIMP metallopeptidase inhibitor 1 (TIMP1), TIMP1 (gene 7076)
Briefly: BSK_hDFCGF_TIMP1: BioMAP Diversity Plus: hDFCGF Assay for TIMP metallopeptidase inhibitor 1 (TIMP1) Biomarker Activity (AID 2283062). Particulars: primary human foreskin fibroblasts; actives raise or lower the signal. In a few lines: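 Fibroblasts from human foreskin are treated with test chemical and harvested at 24 h. TIMP-1 is quantified by ELISA, and gain or loss of signal is scored against DMSO.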

Read-out in test [2]: Monokine induced gamma interferon (MIG), CXCL9 (gene 4283)
Description: BSK_hDFCGF_MIG: BioMAP Diversity Plus: hDFCGF Assay for Monokine induced gamma interferon (MIG) Biomarker Activity (AID 2283063). Particulars: primary human foreskin fibroblasts; actives raise or lower the signal. The method, boiled down: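 MIG signal, determined by ELISA, reflects 24 h chemical exposure of human skin primary fibroblasts. DMSO serves as negative control and baseline.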

Read-out in test [3]: Matrix Metallopeptidase 1 (MMP1), MMP1 (gene 4312)
Description: BSK_hDFCGF_MMP1: BioMAP Diversity Plus: hDFCGF Assay for Matrix Metallopeptidase 1 (MMP1) Biomarker Activity (AID 2283064). Conditions: primary human foreskin fibroblasts; actives raise or lower the signal. The method, boiled down: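 ELISA read-out of MMP1 from human foreskin fibroblasts (primary skin cells), 24 h post-dose. Gain or loss of signal was fitted bidirectionally versus DMSO negative control; cytotoxicity was checked by SRB in parallel cultures.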

Read-out in test [4]: Vascular cell adhesion molecule 1 (VCAM1), VCAM1 (gene 7412)
Briefly: BSK_hDFCGF_VCAM1: BioMAP Diversity Plus: hDFCGF Assay for Vascular cell adhesion molecule 1 (VCAM1) Biomarker Activity (AID 2283065).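 For AC50: VCAM-1 protein level quantified by ELISA after 24 h chemical exposure.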 Particulars: primary human foreskin fibroblasts; actives raise or lower the signal. The method, boiled down:
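Cells are dosed, cultured for 24 h, then VCAM-1 is quantified by ELISA; signal increases and decreases are both fitted relative to DMSO.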

Read-out in test [5]: Intercellular Adhesion Molecule 1 (ICAM1), ICAM1 (gene 3383)
Briefly: BSK_KF3CT_ICAM1: BioMAP Diversity Plus: KF3CT Assay for Intercellular Adhesion Molecule 1 (ICAM1) Biomarker Activity (AID 2283067). Particulars: primary human keratinocytes with fibroblasts; actives raise or lower the signal. In a few lines: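 Dose the keratinocyte/fibroblast co-culture, wait 24 h, measure ICAM-1 by ELISA, then fit increases or decreases against DMSO. Cytotoxicity is checked in parallel cultures by SRB total-protein staining.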

Read-out in test [6]: Interferon-gamma inducible Protein 10 (IP10), CXCL10 (gene 3627)
Briefly: BSK_KF3CT_IP10: BioMAP Diversity Plus: KF3CT Assay for Interferon-gamma inducible Protein 10 (IP10) Biomarker Activity (AID 2283068). Particulars: primary human keratinocytes with fibroblasts; actives raise or lower the signal. The method, boiled down: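 ELISA read-out of IP-10 after 24 h chemical dosing of human skin primary co-culture (keratinocytes, foreskin fibroblasts). Gain or loss of signal relative to DMSO, bidirectional curve fit.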

The nature of test [7]: BSK_KF3CT_SRB: Viability Assessment in the BioMAP Diversity Plus: KF3CT Assay (AID 2283069). Particulars: primary human keratinocytes with fibroblasts. In a few lines:
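SRB read-out at 560 nm (0.1% stain, TCA-fixed cells) gauges overt cytotoxicity in a human skin keratinocyte–fibroblast co-culture 24 h post-dosing. Signal change was fitted bidirectionally relative to DMSO control.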

Read-out in test [8]: Interleukin-1 alpha (IL1a), IL1A (gene 3552)
Description: BSK_KF3CT_IL1a: BioMAP Diversity Plus: KF3CT Assay for Interleukin-1 alpha (IL1a) Biomarker Activity (AID 2283070). Particulars: primary human keratinocytes with fibroblasts; actives raise or lower the signal. In a few lines:
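Primary skin co-culture (keratinocytes, foreskin fibroblasts), 24 h exposure; ELISA for IL-1a; bidirectional curve fit vs DMSO.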

Read-out in test [9]: TIMP metallopeptidase inhibitor 2 (TIMP2), TIMP2 (gene 7077)
Briefly: BSK_KF3CT_TIMP2: BioMAP Diversity Plus: KF3CT Assay for TIMP metallopeptidase inhibitor 2 (TIMP2) Biomarker Activity (AID 2283071). Particulars: primary human keratinocytes with fibroblasts; actives raise or lower the signal. The method, boiled down: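 Measurements come from ELISA detection of TIMP-2 at 24 hours in a dosed human keratinocyte and foreskin fibroblast co-culture. DMSO serves as negative control and baseline.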

Read-out in test [10]: Transforming growth factor beta 1 (TGFb1), TGFB1 (gene 7040)
Briefly: BSK_KF3CT_TGFb1: BioMAP Diversity Plus: KF3CT Assay for Transforming growth factor beta 1 (TGFb1) Biomarker Activity (AID 2283072). Particulars: primary human keratinocytes with fibroblasts; actives raise or lower the signal. In a few lines:
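TGF-b1 ELISA on a 24 h dosed co-culture of human keratinocytes and foreskin fibroblasts; cytotoxicity tracked in parallel cultures by SRB staining.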

Read-out in test [11]: C-C motif chemokine 2 (Homo sapiens) (UniProt P13500)
Description: BSK_KF3CT_MCP1: BioMAP Diversity Plus: KF3CT Assay for Monocyte Chemoattractant Protein 1 (MCP1/CCL2) Biomarker Activity (AID 2283073). Particulars: primary human keratinocytes with fibroblasts; actives raise or lower the signal. The method, boiled down:
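Keratinocytes and foreskin fibroblasts were co-cultured, dosed with chemical, and sampled 24 h later. MCP-1 was quantified by ELISA, and the endpoint was analyzed with bidirectional fitting using DMSO as negative control.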

Read-out in test [12]: Matrix Metallopeptidase 9 (MMP9), MMP9 (gene 4318)
Description: BSK_KF3CT_MMP9: BioMAP Diversity Plus: KF3CT Assay for Matrix Metallopeptidase 9 (MMP9) Biomarker Activity (AID 2283074).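 For AC50: MMP9 protein level quantified by ELISA in the co-culture.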 Particulars: primary human keratinocytes with fibroblasts; actives raise or lower the signal. In a few lines:
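ELISA read-out of MMP-9 at 24 h post-dosing in a co-culture of human skin keratinocytes and foreskin fibroblasts. Gain or loss of signal was fitted in both directions against DMSO.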

Read-out in test [13]: urokinase plasminogen activator (uPA), PLAU (gene 5328)
Description: BSK_KF3CT_uPA: BioMAP Diversity Plus: KF3CT Assay for urokinase plasminogen activator (uPA) Biomarker Activity (AID 2283075). Conditions: primary human keratinocytes with fibroblasts; actives raise or lower the signal. The method, boiled down: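 Skin co-culture (keratinocytes + foreskin fibroblasts), human primary; 24 h post-dose; uPA by ELISA; gain/loss fit vs DMSO baseline.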

Read-out in another test: CD40, CD40 (gene 958)
Briefly: BSK_LPS_CD40: BioMAP Diversity Plus: LPS Assay for CD40 Biomarker Activity (AID 2283076). Particulars: primary human HUVEC with PBMC; actives raise or lower the signal. The method, boiled down: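 CD40 signal, measured by ELISA, is fitted in both directions relative to DMSO vehicle. The system is an LPS-driven human vascular primary co-culture of endothelial cells and PBMC, sampled 24 h after compound addition.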

Read-out in test [14]: E-selectin (Homo sapiens) (UniProt P16581)
Description: BSK_LPS_Eselectin: BioMAP Diversity Plus: LPS Assay for Eselectin Biomarker Activity (AID 2283077). Particulars: primary human HUVEC with PBMC; actives raise or lower the signal. In a few lines:
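Signal of E-selectin, detected by ELISA, served as the endpoint; cells were umbilical vein endothelium with PBMC, read 24 h after treatment. DMSO defined baseline, and both increases and decreases were fitted.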

Read-out in test [15]: Interleukin-8 (IL8), CXCL8 (gene 3576)
Briefly: BSK_LPS_IL8: BioMAP Diversity Plus: LPS Assay for Interleukin-8 (IL8) Biomarker Activity (AID 2283078). Particulars: primary human HUVEC with PBMC; actives raise or lower the signal. In a few lines:
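Endothelial cells and PBMC from human donors are co-cultured, treated with chemicals and LPS, then assayed for IL-8 by ELISA after 24 h. Parallel SRB staining (0.1% SRB after 10% TCA fixation, 560 nm) flags cytotoxicity.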

Test [16] can be described thus: BSK_LPS_SRB: Viability Assessment in the BioMAP Diversity Plus: LPS Assay (AID 2283079).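 Note: total protein by sulforhodamine B absorbance as a cytotoxicity measure; measured one day after compound addition.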 Conditions: primary human HUVEC with PBMC. In a few lines: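 Overt cytotoxicity was gauged by sulforhodamine B total-protein staining in a primary human vascular endothelial and mononuclear cell co-culture 24 h post-dosing. Activity was fitted in both directions relative to DMSO.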

Read-out in test [17]: Interleukin-1 alpha (IL1a), IL1A (gene 3552)
Description: BSK_LPS_IL1a: BioMAP Diversity Plus: LPS Assay for Interleukin-1 alpha (IL1a) Biomarker Activity (AID 2283080). Particulars: primary human HUVEC with PBMC; actives raise or lower the signal. In a few lines:
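Measured: IL-1 alpha via ELISA at 24 h in LPS-activated human umbilical vein endothelium–PBMC co-culture. Baseline: DMSO, bidirectional fitting.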

Read-out in test [18]: Monocyte Chemoattractant Protein-1 (MCP1), CCL2 (gene 6347)
Description: BSK_LPS_MCP1: BioMAP Diversity Plus: LPS Assay for Monocyte Chemoattractant Protein-1 (MCP1) Biomarker Activity (AID 2283081).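 For AC50: secreted MCP-1 protein quantified by ELISA in culture supernatant.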 Particulars: primary human HUVEC with PBMC; actives raise or lower the signal. The method, boiled down:
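LPS-stimulated HUVEC/PBMC co-culture; chemical, 24 h; MCP-1 by ELISA; bidirectional fit vs DMSO; cytotoxicity via SRB (0.1% stain, 10% TCA fix, 560 nm) in parallel wells.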

The source made the active and inactive calls. Rule for the calls: active = hit-call score of the fitted dose curve at least 0.9, where 1 is the maximum; inactive = score below 0.9.

By AC50 is commonly meant the midpoint of the concentration-response curve, whichever way the signal moves.

E-selectin (Homo sapiens), sequence (P16581 whole entry, looked up): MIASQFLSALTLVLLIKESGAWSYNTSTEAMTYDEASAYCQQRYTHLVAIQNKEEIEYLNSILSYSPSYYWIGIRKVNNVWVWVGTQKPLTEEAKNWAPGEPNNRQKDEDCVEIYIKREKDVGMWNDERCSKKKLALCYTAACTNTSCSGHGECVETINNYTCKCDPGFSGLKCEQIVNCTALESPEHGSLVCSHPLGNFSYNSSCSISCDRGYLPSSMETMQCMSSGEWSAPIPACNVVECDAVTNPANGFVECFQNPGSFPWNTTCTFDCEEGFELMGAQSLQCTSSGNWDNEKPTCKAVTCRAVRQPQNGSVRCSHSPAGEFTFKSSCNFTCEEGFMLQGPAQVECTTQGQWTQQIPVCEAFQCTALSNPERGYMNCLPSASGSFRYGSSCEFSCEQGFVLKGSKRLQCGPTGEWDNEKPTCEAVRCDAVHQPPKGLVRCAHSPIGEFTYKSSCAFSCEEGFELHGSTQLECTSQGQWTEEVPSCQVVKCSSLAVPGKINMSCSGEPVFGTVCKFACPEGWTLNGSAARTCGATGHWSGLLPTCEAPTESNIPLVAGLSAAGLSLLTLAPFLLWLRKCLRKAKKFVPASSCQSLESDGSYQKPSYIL

As to `CCCCCCCCn1sccc1=O`, the AC50 in [1] is 2.09 µM (active); in test [2] it was 0.949 µM (active); in test [3], 1.43 µM (active); in [4] it was 1.09 µM (active); in test [5], 9.79 µM (active); in [6], 8.03 µM (active). In addition, the AC50 was 6.74 µM (active) in test [7]; 9.05 µM (active) in test [8]; 11.2 µM (active) in [9]; 9.71 µM (active) in test [10]; 10.6 µM (active) in test [11]; 12.4 µM (active) in test [12]. In addition, the AC50 is 11.2 µM (active) in test [13]; 5.76 µM (active) with CD40, CD40 (gene 958); 9.25 µM (active) in test [14]; 9.78 µM (active) in test [15]; 20.8 µM (active) in test [16]; 4.97 µM (active) in [17]. Moreover, in [18], the AC50 was 6.88 µM (active).

Take `Clc1ccc(C(c2ccc(Cl)cc2)C(Cl)(Cl)Cl)cc1`: the AC50 in test [1] was 13 µM (active); in test [2] it was 15.8 µM (active); in [3], 14.8 µM (active); in test [4] it was 9.94 µM (active); in [5], 27.7 µM (active); in [6], 16.3 µM (active). In addition, the AC50 was 18.7 µM (active) in test [7]; 25.1 µM (active) in [8]; 11.7 µM (active) in test [9]; 14.8 µM (active) in [10]; 12.7 µM (active) in test [11]; 11 µM (active) in [12]. The AC50 is 20.1 µM (active) in test [13]; 20 µM (active) with CD40, CD40 (gene 958); 31.7 µM (active) in test [14]; 27.4 µM (active) in test [15]; 28.9 µM (active) in test [16]; 14.6 µM (active) in test [17]. In test [18], the AC50 is 33.1 µM (active).

For the compound `OCCOCCO`, the outcome in test [1], in test [2], in [3], in test [4], in test [5] and in test [6] was inactive. Moreover, the result in test [7], in test [8], in test [9], in [10], in test [11] and in test [12] was inactive. Further, the outcome in [13] was “inactive”; with CD40, CD40 (gene 958) it was “inactive”; in [14], “inactive”; in test [15] it was “inactive”; in [16] it was “inactive”; in test [17], “inactive”. Moreover, the result in test [18] was inactive.

With `[O-][Cl+]O`, the result in test [1], in test [2], in [3], in [4], in test [5] and in [6] was inactive. The outcome in [7], in test [8], in test [9], in test [10], in test [12] and in [13] was inactive. Further, the outcome with CD40, CD40 (gene 958) was “inactive”; in [14] it was “inactive”; in [15] it was “inactive”; in test [16], “inactive”; in test [17], “inactive”.
